Bioassay records (PubChem BioAssay)
In the library only some 21% were active in any assay of this set; here they are far more common.
Shiga toxin inh = blocks Shiga toxin action in Vero cells; actives 9.2% (n = 290,000); AID 2315; inhibition, % at 38.7 µM; Vero cells, Shiga toxin protein synthesis inhibition reporter; in the data active = inhibition mostly above about 28%, no sharp cut-off; inactive = mostly below about 43%; note: 0% is about no effect
Cycloheximide cs = counter-screen for Shiga toxin inhibitors: cycloheximide protein synthesis inhibition; actives 12% (n = 300,000); AID 2314; cell reporter, cycloheximide protein synthesis inhibition counterscreen; max response, %; in the data active = max response mostly above about 13%, no sharp cut-off; inactive = mostly below about 14%; note: read at 38.3 µM for the half of the compounds with a filed dose; 0% is about no effect
Pf growth 96h = P. falciparum growth inhibition at 96 hour, primary screen for plastid delayed-death inhibitors; P. falciparum luciferase reporter growth, 96 h; Potency, µM (titrated, usually from 28.7 µM), for the others: top-dose activity change, negative = inhibition, actives largely listed as inhibitors; actives 6.9% (n = 320,000); note: potency is the fitted concentration of half-maximal effect; % is set by controls: 0 for no effect and ±100 for the full control effect
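Compounds incubated with erythrocytes infected by luciferase-expressing P. falciparum (2% hematocrit, 0.05% parasitemia final) for 96 hours, 37 C in 5% CO2. Growth inhibition scored as decreased luciferase luminescence.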
HCV inhibitor = HCV inhibition; Huh7.5.1 HCVcc-Cre infection, luciferase reporter, 44 h; Potency, µM (highest dose often 41.8 µM), for the others: at the top dose activity change, negative = inhibition, hits mostly inhibitors; actives 3.4% (n = 340,000); AID 651820; note: potency is the fitted concentration of half-maximal effect; % is set by controls: 0 for no effect and ±100 for the full control effect
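After 44 h co-culture of compound, cells and HCVcc-Cre (~0.5 moi), substrate is added for 15 min at room temperature and luciferase measured over 15 sec. Cells were seeded at 1,000/well and pre-cultured 4 h.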
AMA1-RON2 inh = disrupts binding of P. falciparum AMA1 to RON2; AID 720542; Potency, µM (series often up to 58.2 µM), for the others: at the highest dose activity change, negative = inhibition, actives largely listed as inhibitors; AlphaScreen AMA1-biotinylated RON2 peptide binding; actives 0.2% (n = 360,000);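 note: potency is the fitted concentration of half-maximal effect; 0% = vehicle wells and -100% = peptide control; nearly all actives have a fitted effect of over 45% in size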
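AMA1 (3D7) with his tag at 25 nM final met compounds first, then biotinylated RON2 peptide at 25 nM; detection used donor plus acceptor beads, 10 µg/mL apiece, read by AlphaScreen after 30 min at room temperature.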
Pf growth 48h = inhibits P. falciparum growth in the first generation, 48 h. P. falciparum luciferase growth in erythrocytes, 48 h. Potency, µM (titrated, usually from 28.7 µM), inactives show at the highest dose activity change, negative = inhibition, most hits filed as inhibitors. actives 5.9% (n = 310,000); note: potency is the fitted concentration of half-maximal effect; % is set by controls: 0 for no effect and ±100 for the full control effect
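Parasite viability was followed by luminescence of a genomically integrated firefly luciferase. Cultures held 0.1% parasitemia at 2% hematocrit (final), incubated under 5% CO2 at 37 C.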
* = called active by the depositor; ? = inconclusive; nt = no result shown; + = active, no number; [ ] = another dose, or the depositor's remark. Unless noted, calls come from the whole dose curve; as a rule, active = well fitted curve in the direction sought with a large enough effect; inconclusive = small, poorly fitted or top-dose-only effect, or another doubt; inactive = no such curve, though single readings can be large; an effect the other way counts as inactive or inconclusive.

SMILES	Shiga toxin inh	Cycloheximide cs	Pf growth 96h	HCV inhibitor	AMA1-RON2 inh	Pf growth 48h
CCOC(=O)c1c(NC(=O)C2CC2)sc2c1CC(C)(C)OC2	15	-3	-4%	?	1%	12µM*
Fc1cccc(-c2ncc(-c3ccccc3)o2)c1	nt	nt	nt	0%	4%	nt
N/C(=N\OS(=O)(=O)c1ccccc1)c1cccnc1	-1	1	155%	14%	3%	11%
COc1cc(/C=C/C(=O)OCC(=O)N2CCCCCC2)cc(OC)c1OC	nt	nt	nt	nt	-3%	nt
CC1CC(C)CN(C(=O)COC(=O)CCCN2C(=O)c3cccc4cccc(c34)C2=O)C1 (stereo not drawn)	-22	-4	6%	-4%	6%	-7%
Cc1csc(NC(=O)c2ccco2)n1	-4	-3	-10%	1%	17%	11%
COc1ccc(C2/C=C\CN(C(=O)c3ccc(C)cc3)C(C)C(=O)N2Cc2ccc(F)cc2)cc1 (stereo not drawn)	144*	83*	nt	nt	nt	nt
Cc1ccccc1/C(N)=N/OC(=O)c1cccs1	61*	27*	64%	?	4%	10%
Fc1cccc(Cl)c1CSc1nnc(-c2ccncc2)o1	57*	36*	85%	8%	12%	82%
COc1ccccc1N1CCN(C(=O)CSc2nc3ccccc3o2)CC1	111*	41*	nt	-25%	9%	57%
COc1cc(C(=S)N2CCCC2)ccc1OCc1ccccc1	66*	30*	-10%	-22%	-10%	45%
Cc1ccc(NC(=O)CN2CCOCC2)cc1	18	9	42%	-1%	2%	nt
COc1ccc(CCNc2c3ccccc3nc3ccccc23)cc1OC	36	9	1.9µM*	?	6%	1.5µM*
O=C(CSc1ncccn1)Nc1ccc2c(c1)CCC2	129*	36*	83%	-1%	-6%	65%
CCCCNC(=O)c1nc(-c2cnc(C)cn2)oc1-c1ccc(Cl)cc1	nt	nt	nt	nt	-1%	nt
Cc1c(-c2ccccc2)[n+](=O)c2c(n1[O-])CCCC2	-8	-2	82%	4%	-5%	73%
CCOC(=O)CN(c1sc(C)c(C)c1C(=O)OCC)S(=O)(=O)c1ccc(C)cc1	nt	nt	nt	nt	-2%	nt
CCOC(=O)Cc1cc(=O)n2[nH]c(-c3ccc(Cl)cc3)cc2n1	11	10	-3%	4%	5%	nt
COc1ccc(C(=O)OCC(=O)Nc2c(C)n(C)n(-c3ccccc3)c2=O)cc1OC	nt	nt	-24%	6%	-7%	3%
CN1/C(=C\C(=O)c2ccco2)c2ccccc2CC1(C)C	-4	1	9.3µM*	1%	-1%	0%
CCOC(=O)c1c(NC(=O)CSc2nc3ccccc3c(=O)n2-c2ccccc2)sc(C(C)=O)c1C	-6	1	2.3µM*	3%	-5%	0.21µM*
COCCNC(=S)N1CCc2cc(OC)c(OC)cc2C1c1cccs1 (stereo not drawn)	-14	3	5.9µM*	5%	-6%	2.9µM*
CCc1ccc2oc(C(=O)NCc3ccncc3)c(C)c2c1	50*	22*	?	11µM*	-6%	25%
COc1ccccc1N(CC(=O)NCCSCc1ccc(C)cc1)S(=O)(=O)c1ccccc1	-25	20	-14%	13µM*	-1%	?
Cc1cc(=O)oc2c3c(cc(OCC(=O)NCc4cccnc4)c12)OC(C)(C)CC3	-9	1	?	?	-15%	?
SMILES	Shiga toxin inh	Cycloheximide cs	Pf growth 96h	HCV inhibitor	AMA1-RON2 inh	Pf growth 48h
CC1Cc2cc(/C(O)=C3/C(=O)C(=O)N(CCCn4ccnc4)C3c3ccco3)ccc2O1 (stereo not drawn)	113*	33*	0.21µM*	13%	-2%	226%
O=C(NCc1ccccc1)C1CCN(S(=O)(=O)c2cc([N+](=O)[O-])ccc2Cl)CC1	-7	-1	42%	-9%	3%	-24%
COc1cc(/C=N/NC(=O)c2ccc(N(C)S(=O)(=O)c3ccccc3)cc2)cc(OC)c1OC	-15	-1	?	?	25%	-2%
CC(=O)c1ccc(NC(=O)c2ccccc2Sc2ncnc3sc(C)c(C)c23)cc1	+	17*	?	-23%	-26%	?
O=C(O)CNC(=O)CC1S/C(=N/N=C/c2ccccc2O)NC1=O (stereo not drawn)	9	0	-15%	1%	86%	?
CCC(C(=O)NCC1CCCO1)n1nc(C)c2sc3ccccc3c2c1=O (stereo not drawn)	-11	-7	?	-25%	6%	-9%
COc1cc(Br)c(C(C)NC(=O)c2ccccc2)cc1OC (stereo not drawn)	7	1	12µM*	14%	0%	13µM*
Cc1cc(C)n(-c2nc(NCc3cccnc3)c3c4c(sc3n2)COC(C)(C)C4)n1	40	22*	nt	-23%	35%	nt
O=C(CCC(=O)N(CC(=O)NC1CCCCC1)c1ccc2c(c1)OCCO2)Nc1ccccn1	15	21*	61%	nt	nt	35%
O=C(Cn1nnc(-c2ccccc2NC(=O)c2ccccc2F)n1)NC1CCCC1	-7	-2	-6%	6%	-5%	6%
Cc1[nH]c(=O)c(C#N)c(C)c1CCC(=O)NCc1ccc(Cl)cc1	21	5	28%	-1%	-5%	-2%
CCOc1cc(N2CCOCC2)c(OCC)cc1NC(=O)c1ccc(OC)cc1	-15	2	?	4.5µM*	6%	?
COc1cccc(/C=C2\N=C(c3c(-c4ccccc4)noc3C)OC2=O)c1	-1	1	24%	1%	-1%	8%
CCOC(=O)c1oc2ccc(CNC3CCCCC3)c(Cl)c2c1C	-3	-1	-22%	?	-14%	?
O=[N+]([O-])c1cc(S(=O)(=O)N2CCCC2)ccc1NCCCN1CCOCC1	2	7	?	-2%	8%	-11%
CCOc1cc(N2CCOCC2)c(OCC)cc1NC(=O)CCS(=O)(=O)c1ccc(Cl)cc1	3	-3	7.4µM*	?	-8%	?
O=C(Nc1nc(-c2nc3ccccc3s2)cs1)C1CC1	85*	63*	137%	?	-9%	53%
Cc1cn([C@H]2C[C@H](O)[C@@H](CNCc3ccc(-c4cc(Cl)ccc4C(F)(F)F)o3)O2)c(=O)[nH]c1=O	nt	nt	nt	nt	2%	nt
